Hits are enriched below; roughly 2.4% of the tested compounds scored in any of these assays.
WRN helicase inh: inhibitors of human WRN helicase | WRN helicase unwinding, fluorescent forked duplex, kinetic | Q14191 | Potency, µM (doses to about 114 µM), inactives show at the highest dose activity change, negative = inhibition, actives largely listed as inhibitors | actives 0.46% (n = 360,000) | AID 651768; note: % is set by controls: 0 for no effect and ±100 for the full control effect; nearly all actives have a fitted effect of over 55% in size
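Fluorescence dequenching readout, ex 525 nm/em 598 nm, kinetic mode: forked duplex DNA (100 nM final) with adjacent fluorophore and quencher unwound by WRN (20 nM final) with 2 mM ATP. Compound preincubation 15 min, room temperature.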
Pol iota inh: DNA polymerase iota (human) inhibition; Q9UNA4; Pol iota fluorescent replication assay, 10 min; Potency, µM (highest dose often 115 µM), for inactives: at the highest dose activity, negative = inhibition, actives largely listed as inhibitors; actives 1% (n = 390,000)
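Fluorescent replication assay read twice, at 0 min and 10 min after adding 50 nM (final) substrate. Enzyme (10 nM) and compounds were first incubated 15 min at room temperature; enzyme-free buffer wells were negative controls.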
Pol kappa inh-1: inhibitors of human DNA polymerase kappa; Q9UBT6; purified Pol kappa, fluorescent DNA synthesis assay, 10 min; Potency, µM (titrated, usually from 107 µM), for the others: at the top dose activity, negative = inhibition, usual class: inhibitors; actives 0.53% (n = 400,000); note: % is set by controls: 0 for no effect and ±100 for the full control effect
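First, compounds were pin-transferred onto 10 nM Pol kappa. After 15 min at room temperature, substrate was added to 50 nM final. Fluorescence was then measured kinetically at 0 and 10 min.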
Pol beta inh: inhibitors of human DNA polymerase beta; P06746; Pol beta primer extension/strand displacement, fluorescence kinetic; Potency, µM (doses to about 114 µM), without a hit: at the highest dose activity change, negative = inhibition, most hits filed as inhibitors; actives 1.3% (n = 340,000); AID 485314; note: % is set by controls: 0 for no effect and ±100 for the full control effect
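Pol beta (10 nM) was preincubated with compound for 15 min at room temperature. The reaction was then started with 50 nM substrate and read immediately and after a further 10 min at room temperature.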
FEN1 inh-1: inhibitors of human flap endonuclease 1; P39748; Recombinant FEN1 flap cleavage, fluorescence, 15 min; Potency, µM (titrated, usually from 114 µM), inactives show at the top dose activity change, negative = inhibition, actives largely listed as inhibitors; actives 0.35% (n = 390,000); note: % is set by controls: 0 for no effect and ±100 for the full control effect; nearly all actives have a fitted effect of over 65% in size
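With each library titrated from low to high concentration, compounds met 10 nM FEN1 for 15 min at room temperature before 50 nM substrate was added; readings at 0 and 15 min fed four-parameter Hill curve fits.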
Pol eta inh-1: inhibitors of human DNA polymerase eta; Q9Y253; recombinant Pol eta, fluorescent DNA replication assay; Potency, µM (top dose mostly 114 µM), without a hit: at the top dose activity change, negative = inhibition, most hits filed as inhibitors; actives 1.2% (n = 390,000); note: % is set by controls: 0 for no effect and ±100 for the full control effect
Target sequence (Q9Y253 whole entry, looked up): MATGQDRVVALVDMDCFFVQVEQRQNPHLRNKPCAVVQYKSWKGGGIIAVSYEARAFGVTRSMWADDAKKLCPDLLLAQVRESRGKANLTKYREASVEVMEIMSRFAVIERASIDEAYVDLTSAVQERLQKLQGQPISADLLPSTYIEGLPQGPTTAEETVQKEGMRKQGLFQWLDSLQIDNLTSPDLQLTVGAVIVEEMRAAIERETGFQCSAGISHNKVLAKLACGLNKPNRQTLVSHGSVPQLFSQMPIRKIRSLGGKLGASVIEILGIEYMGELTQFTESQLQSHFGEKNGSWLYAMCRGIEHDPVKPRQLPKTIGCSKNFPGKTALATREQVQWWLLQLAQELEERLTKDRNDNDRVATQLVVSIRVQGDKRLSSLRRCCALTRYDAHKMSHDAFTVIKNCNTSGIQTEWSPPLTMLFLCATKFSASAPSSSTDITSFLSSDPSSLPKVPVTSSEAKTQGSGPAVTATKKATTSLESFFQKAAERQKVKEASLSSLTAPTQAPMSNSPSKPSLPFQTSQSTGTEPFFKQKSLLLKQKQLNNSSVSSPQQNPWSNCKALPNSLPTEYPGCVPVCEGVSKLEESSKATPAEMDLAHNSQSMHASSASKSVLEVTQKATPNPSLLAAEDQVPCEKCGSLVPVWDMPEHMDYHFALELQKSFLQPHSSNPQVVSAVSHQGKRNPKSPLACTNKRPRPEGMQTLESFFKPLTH
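Pol eta (10 nM) was preincubated with compounds for 15 min at room temperature, after which fluorescent replication substrate (50 nM final) was added to start the reaction. Fluorescence was read kinetically at 0 and 10 min.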
TbPGK inh: blocks T. brucei phosphoglycerate kinase; shares compounds with Pol kappa inh-1; TbPGK coupled GAPDH assay, Kinase-Glo luminescence; Potency, µM (top dose mostly 57.5 µM), inactives show at the top dose activity change, negative = inhibition, most hits filed as inhibitors; actives 79% (n = 500); note: % is set by controls: 0 for no effect and ±100 for the full control effect; nearly all actives have a fitted effect of over 65% in size
POLI cherry-pick: Inhibitors of human DNA polymerase iota, confirmation | AID 720496 | actives 77% (n = 1,500) | Pol iota primer extension, TAMRA/BHQ fluorescence | Potency, µM, most hits filed as inhibitors | shares compounds with Pol kappa inh-1
Pol kappa inh-2: confirmation of human DNA polymerase kappa inhibitors. purified Pol-kappa, fluorescent strand-displacement substrate. actives 76% (n = 920). AID 720501. Potency, µM, hits mostly inhibitors. shares compounds with Pol eta inh-1
Pol eta inh-2: confirmation of human DNA polymerase eta inhibitors; actives 64% (n = 2,600); Potency, µM, hits mostly inhibitors; shares compounds with Pol eta inh-1; AID 720502; Pol eta primer extension, TAMRA/BHQ fluorescence, 10 min
FEN1 inh-2: confirmation of human FEN1 inhibitors. shares compounds with FEN1 inh-1. FEN1 flap cleavage, TAMRA/BHQ2 fluorogenic DNA substrate. Potency, µM, most hits filed as inhibitors. actives 79% (n = 880); note: nearly all actives have a fitted effect of over 60% in size
* hit, by the source's call; ? = inconclusive; · = no result given; [ ] = dose if it differs, or a comment. Calls come from the whole dose curve; as a rule, active = well fitted curve in the direction sought with a large enough effect; inconclusive = small, poorly fitted or top-dose-only effect, or another doubt; inactive = no such curve, though single readings can be large; an effect the other way counts as inactive or inconclusive. Potency is the fitted concentration of half-maximal effect.

SMILES | WRN helicase inh | Pol iota inh | Pol kappa inh-1 | Pol beta inh | FEN1 inh-1 | Pol eta inh-1 | POLI cherry-pick | Pol eta inh-2 | FEN1 inh-2 | others
CCN(CC)CCCNC(=O)c1nn(-c2ccc(C)cc2)c(=O)c2c1c1ccccc1n2C | · | -3% | -23% | -1% | ? | · | · | · | ·
CC(=O)Nc1sc2c(c1-c1nc3ccccc3s1)CCN(C(C)C)CC2 | · | · | · | · | · | · | 67* | · | 24*
O=C(CC1N=C2c3ccccc3N=C(SCc3ccccc3Cl)N2C1=O)NC1CCCCC1 (stereo unspecified) | · | 1% | -6%[60.1 µM] | -2% | -2% | -10% | · | · | ·
Cc1cc2nc3c(=O)[nH]c(=O)[nH]c3nc2c([N+](=O)[O-])c1N | 50µM* | ? | 28µM* | 35µM* | 45µM* | 3.5µM* | 24* | 21* | 38* | Pol kappa inh-2=17*
CC(C1SC(=S)NC1=O)C1SC(=S)NC1=O (stereo unspecified) | ? | · | · | · | · | 5µM* | 42* | 9.5* | ? | Pol kappa inh-2=17*
CCOC(=O)c1cccnc1SCC(=O)Nc1ccc(C)cc1C | · | 25% | -11%[60.1 µM] | 3% | 3% | -12% | · | · | ·
O=C(Nc1cccc(C(F)(F)F)c1)Nc1cc(Cl)ccc1C(=O)O | · | · | 12%[60.1 µM] | · | · | · | · | · | ·
C#CCN1C(=O)S/C(=C\c2ccc(-c3ccc(C(=O)O)cc3C)o2)C1=O | ? | 8.9µM* | 18µM* | 16µM* | ? | 7.1µM* | 15* | 8.5* | ?
CCOc1ccccc1Nc1nc2ccccc2nc1NS(=O)(=O)c1ccc(Cl)cc1 | · | 0% | -3% | 15% | -12% | 6% | · | · | ·
Cc1cccc(NC(=O)CN2C(=O)N/C(=C\c3ccc(-c4cccc(C(=O)O)c4)o3)C2=O)c1 | ? | ? | ? | ? | ? | ? | 67* | 27* | 76*
COc1ccc(S(=O)(=O)N2CCN(C(=O)C3COc4ccccc4O3)CC2)cc1 (stereo unspecified) | 50µM* | 10µM* | 28µM* | · | 50µM* | 10µM* | 15* | 24* | · | Pol kappa inh-2=17*
Cn1cncc1CNc1ncnc2ccc(-c3ccc4c(c3)OCO4)cc12 | · | · | · | · | · | · | · | · | ?
CCCC[C@H](NC(=O)[C@H](CC(C)C)NC(=O)[C@@H](Cc1c[nH]c2ccccc12)NC(=O)[C@H](Cc1ccccc1)NC(=O)[C@@H](Cc1c[nH]c2ccccc12)NC(=O)[C@H](CC(N)=O)NC(=O)[C@@H](Cc1c(Cl)cccc1Cl)NC(=O)[C@@H]1CCCN1C(=O)[C@H](Cc1ccccn1)NC(=O)[C@@H]1CCCN1C(=O)[C@H](N)CCCCNC(=O)c1cccnc1)C(N)=O | · | · | 0%[60.1 µM] | · | · | · | · | · | ·
N#C/C(=C\c1cc(O)c(O)c(O)c1)C(N)=O | -30% | ? | -1% | ? | ? | 4% | 19* | 67* | 13*
CC[n+]1c(/C=C(\C)SC)sc2ccccc21 | -6% | ? | -13% | ? | -1% | -2% | · | · | ·
Cc1ccc(-c2nc3c(c(=O)[nH]c(=O)n3Cc3ccccc3)n2C)o1 | -13%[11.6 µM] | 11µM* | ? | 10µM* | 1% | 11µM* | ? | 76* | ·
C=CCC1=C/C(=C\c2c(N)n3nc(CC(=O)N4CCCC4)sc3nc2=O)C=C(OC)C1=O | 2% | 18% | -8% | 8% | 17% | 11% | · | · | ·
CC(=O)Nc1sc2c(c1-c1nc3ccccc3s1)CCN(C(C)C)C2 | -25% | ? | ? | 3.5µM* | ? | ? | 19* | · | 12* | Pol kappa inh-2=12*
Cc1ccc(-c2c3c(=O)n(C)c(=O)n(C)c3c3c(C)nc4ccccc4n23)cc1 | · | -18% | -12% | 31% | -8% | 3% | · | · | ·
Cc1c(N=Nc2c(-c3ccc([N+](=O)[O-])cc3)[nH]n(C(N)=S)c2=O)cccc1[N+](=O)[O-] | ? | ? | ? | -21% | ? | 50µM* | ? | ? | 67*
Cc1cc2[nH]c3c(c[n+](C)c4ccccc34)c2cc1C | 24%[11.6 µM] | 4.5µM* | 25µM* | 1.3µM* | ? | ? | 15* | · | 3.8*
CCc1nn(CC(=O)N2CCN(c3cccc(C(F)(F)F)c3)CC2)c(=O)c2cccn12 | · | 18% | ? | 0% | ? | -21% | · | · | ·
CN(C)c1ccc(N=Nc2nc3ccccc3n2C)cc1 | -16% | 29% | -2% | -27% | -26% | -15% | · | · | · | TbPGK inh=4.6µM*
COc1ccc(C(=O)COC(=O)CCn2c(C)csc2=O)c(OC)c1 | -12% | · | · | · | · | ? | · | · | ·
COC(=O)c1ccccc1NC(=O)C1=CC(c2ccc3c(c2)OCO3)=NS(=O)(=O)N1C | · | 3% | -8% | -2% | ? | -19% | · | · | ·
SMILES | WRN helicase inh | Pol iota inh | Pol kappa inh-1 | Pol beta inh | FEN1 inh-1 | Pol eta inh-1 | POLI cherry-pick | Pol eta inh-2 | FEN1 inh-2 | others
Oc1ccc(/C=C/c2ccnc3ccccc23)cc1 | 6% | 90% | -10% | 5% | 2% | -16% | · | · | ·
COc1ccc2nc(C)cc(N/N=C/c3cccc(OC)c3O)c2c1 | ? | ? | 79µM* | ? | 14µM* | ? | 30* | 27* | 9.5* | Pol kappa inh-2=?
COc1ccc(/C=C2\C(=O)NC(=S)N2C(=O)c2ccc(C)cc2)cc1 | 56µM* | 18µM* | ? | 20µM* | ? | 16µM* | ? | ? | 76*
COc1ccc(-c2oc3ncnc(NCCCN(C)C)c3c2-c2ccc(OC)cc2)cc1 | -12%[11.6 µM] | 0% | -5%[60.1 µM] | ? | ? | -13% | · | · | ?
CCOC(=O)C1=C(C)N=c2s/c(=C/c3ccc(OCC(=O)O)cc3)c(=O)n2C1c1ccc(F)cc1 (stereo unspecified) | -6%[11.6 µM] | 18µM* | -17% | 56µM* | ? | ? | 75* | · | 85* | Pol kappa inh-2=?
COc1ccc(NC(=O)CN2C(=O)N/C(=C\c3cccn3-c3ccc(C(=O)NC#N)cc3)C2=O)cc1 | · | · | · | · | · | · | 42* | 60* | 43* | Pol kappa inh-2=19*
CCCc1cc(=O)oc2cc(OCC(=O)Nc3ccc(S(N)(=O)=O)cc3)ccc12 | ? | 5µM* | 40µM* | 89µM* | ? | 10µM* | 38* | · | 67*

High-throughput results from PubChem BioAssay.
